PubChem BioAssay (Tox21)
Results filed as inconclusive are left out. A call without a number means that no potency is given here. Values without a mark were called inactive. Activity calls are given as the source filed them. Unless noted, the call rests on the fitted dose curve; in most records, active means well fitted curve in the direction sought with a large enough effect in the repeat runs; inconclusive means weak or mixed curves; inactive means no such curve, though single readings can be large; an effect the other way counts as inactive or inconclusive.

Legend:
[1] = biological target: Retinoic acid receptor RXR-alpha (Homo sapiens) (UniProt P19793); test: qHTS assay to identify small molecule agonists of the RXR signaling pathway (AID 1159527; calls by dose curve; further: nearly all actives have a fitted effect of over 35% in size)
Sequence of Retinoic acid receptor RXR-alpha (Homo sapiens) (P19793 whole entry, looked up): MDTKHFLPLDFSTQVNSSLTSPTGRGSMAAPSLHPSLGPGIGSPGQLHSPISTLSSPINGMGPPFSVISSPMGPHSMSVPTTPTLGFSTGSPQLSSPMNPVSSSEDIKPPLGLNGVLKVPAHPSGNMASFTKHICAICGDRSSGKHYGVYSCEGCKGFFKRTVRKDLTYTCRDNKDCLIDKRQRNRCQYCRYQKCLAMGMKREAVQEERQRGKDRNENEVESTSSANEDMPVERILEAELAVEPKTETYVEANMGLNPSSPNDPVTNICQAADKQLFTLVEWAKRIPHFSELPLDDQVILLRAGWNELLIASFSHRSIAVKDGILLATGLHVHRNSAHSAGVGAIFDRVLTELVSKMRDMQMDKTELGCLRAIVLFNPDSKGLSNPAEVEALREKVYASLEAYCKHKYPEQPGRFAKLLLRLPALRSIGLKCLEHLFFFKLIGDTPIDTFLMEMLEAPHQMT
Summary of the method: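 GeneBLAzer RXR-alpha-UAS-bla HEK 293T cells in medium with 2% charcoal-stripped FBS, pre-incubated 5 hr at 37 C, then exposed to compounds 16 hr. Beta-lactamase reporter read by FRET substrate, 2 hr room temperature, 460/530 nm emission.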

[2] = qHTS assay to identify small molecule agonists of the RXR signaling pathway - cell viability counter screen (AID 1159529); further: series mostly up to about 77 µM; nearly all actives have a fitted effect of over 50% in size
Summary of the method: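 RXR-alpha-UAS-bla HEK 293T cells in medium with 2% charcoal-stripped FBS were preincubated 5 hr, then exposed to compounds for 16 hr at 37 C. Viability was read as CellTiter-Glo luminescence after 30 min at room temperature.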

[3] = qHTS assay to identify small molecule antagonists of the retinoid acid receptor (RAR) signaling pathway - cell viability counter screen (AID 1159551); further: nearly all actives have a fitted effect of over 35% in size
Summary of the method: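 Cells (C3RL4) are plated, incubated overnight, dosed with compound in DMSO, then given retinol at 1 uM final. After 6 h at 37 C, CellTiter-Glo is added and luminescence read following 30 min at room temperature.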

[4] = qHTS assay to identify small molecule antagonists of the retinoic acid receptor (RAR) signaling pathway (AID 1159552; further: nearly all actives have a fitted effect of over 50% in size; further: potency means the concentration at half of the fitted maximal effect)
Summary of the method: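 RARE-luc C3RL4 cells; cpds + 1 uM (final) retinol, 6 hr, 37 C/5% CO2; luciferase reagent, 30 min RT, luminescence readout. Inhibitors of retinol-driven signal scored.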

[5] = qHTS assay to identify small molecule antagonists of the estrogen related receptor (ERR) signaling pathway from Tox21 library - cell viability counter screen (AID 1224834); further: nearly all actives have a fitted effect of over 30% in size
Summary of the method: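 ERR cells, 2,000/well; 6 h settle at 37 C/5% CO2; pin-tool compound transfer in DMSO; 17.5 h at 37 C; CellTiter-Fluor, 30 min; fluorescence intensity.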

[6] = biological target: Luciferin 4-monooxygenase (Photinus pyralis) (UniProt P08659); test: qHTS assay to identify small molecule inhibitors of firefly luciferase (AID 1224835); further: series mostly up to about 120 µM; nearly all actives have a fitted effect of over 25% in size
Sequence of Luciferin 4-monooxygenase (Photinus pyralis) (P08659 whole entry, looked up): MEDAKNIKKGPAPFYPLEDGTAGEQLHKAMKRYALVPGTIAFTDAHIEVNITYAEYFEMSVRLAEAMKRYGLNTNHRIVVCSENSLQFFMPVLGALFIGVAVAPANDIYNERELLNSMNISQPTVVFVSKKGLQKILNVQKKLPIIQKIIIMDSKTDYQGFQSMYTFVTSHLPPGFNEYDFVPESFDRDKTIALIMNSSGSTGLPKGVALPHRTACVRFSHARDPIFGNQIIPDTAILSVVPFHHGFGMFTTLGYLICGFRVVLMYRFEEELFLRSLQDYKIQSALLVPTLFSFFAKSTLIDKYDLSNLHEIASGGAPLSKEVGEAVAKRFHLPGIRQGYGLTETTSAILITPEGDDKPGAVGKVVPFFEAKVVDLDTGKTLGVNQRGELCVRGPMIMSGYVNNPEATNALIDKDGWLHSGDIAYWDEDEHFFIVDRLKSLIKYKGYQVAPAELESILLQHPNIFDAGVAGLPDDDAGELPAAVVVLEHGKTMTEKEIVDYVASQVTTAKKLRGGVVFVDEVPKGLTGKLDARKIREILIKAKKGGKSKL
Summary of the method: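 Biochemical qHTS: compounds run as interplate titrations against purified firefly enzyme, with D-luciferin and ATP each at its KM concentration. Light output recorded by CCD imaging.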

[7] = qHTS assay to identify small molecule agonists of the constitutive androstane receptor (CAR) signaling pathway - cell viability counter screen (AID 1224836); further: series mostly up to about 92 µM; nearly all actives have a fitted effect of over 45% in size
Summary of the method: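 HepG2 cells stably carrying hCAR and a CYP2B6-2.2kb reporter were plated 4 h, then given compounds at 15 concentrations plus PK11195 (final 0.75 uM). After 23 h at 37 C, viability was read by CellTiter-Fluor fluorescence.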

[8] = qHTS assay to identify small molecule antagonists of the constitutive androstane receptor (CAR) signaling pathway - cell viability counter screen (AID 1224837); further: series mostly up to about 92 µM; nearly all actives have a fitted effect of over 45% in size
Summary of the method: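 Viability was measured with CellTiter-Fluor in a HepG2 line carrying stably transfected hCAR and a CYP2B6-2.2kb construct. Cells were exposed for 23 hr at 37 C to 15 compound concentrations with 50 nM CITCO as agonist.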

[9] = biological target: Nuclear receptor subfamily 1 group I member 3 (Homo sapiens) (UniProt Q14994); test: qHTS assay to identify small molecule antagonists of the constitutive androstane receptor (CAR) signaling pathway (AID 1224838); further: nearly all actives have a fitted effect of over 40% in size
Sequence of Nuclear receptor subfamily 1 group I member 3 (Homo sapiens) (Q14994 whole entry, looked up): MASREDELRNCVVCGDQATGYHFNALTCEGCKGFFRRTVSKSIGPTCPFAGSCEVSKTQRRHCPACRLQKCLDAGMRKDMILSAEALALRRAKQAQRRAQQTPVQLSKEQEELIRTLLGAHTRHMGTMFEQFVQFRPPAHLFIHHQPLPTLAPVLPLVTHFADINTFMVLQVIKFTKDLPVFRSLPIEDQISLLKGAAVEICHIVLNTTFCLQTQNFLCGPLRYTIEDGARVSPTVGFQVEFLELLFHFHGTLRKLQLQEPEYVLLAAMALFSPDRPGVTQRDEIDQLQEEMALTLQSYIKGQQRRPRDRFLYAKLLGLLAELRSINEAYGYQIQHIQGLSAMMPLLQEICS
Summary of the method: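 Antagonist mode used CITCO at a final 50 nM to activate CAR in human hepatoma HepG2 cells carrying stable hCAR and a 2.2 kb CYP2B6 promoter-luciferase construct. Compounds were tested at 15 concentrations over 24 h, with luminescence as the end point.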

[10] = biological target: Nuclear receptor subfamily 1 group I member 3 (Homo sapiens) (UniProt Q14994); test: qHTS assay to identify small molecule agonists of the constitutive androstane receptor (CAR) signaling pathway (AID 1224839); further: series mostly up to about 92 µM; nearly all actives have a fitted effect of over 15% in size
Summary of the method: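 HepG2 cells stably expressing hCAR and a CYP2B6-2.2kb luciferase reporter were treated with compounds at 15 concentrations plus 0.75 uM PK11195 (final) for 24 h at 37 C; luminescence was read after ONE-Glo addition.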

[11] = qHTS assay to identify small molecule antagonists of the estrogen related receptor signaling pathway with the pleiotropic PPARgamma coactivator (PGC) from Tox21 10K library - cell viability counter screen (AID 1224840; active means well fitted cell-killing curve with a large enough effect in the repeat runs, not every such curve was filed as active; further: nearly all actives have a fitted effect of over 40% in size)
Summary of the method: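 Multiplexed viability counter screen in the PGC/ERR cell line: cells treated with DMSO-dissolved compounds for 17.5 hours at 37 C, then viability measured as CellTiter-Fluor fluorescence.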

[12] = biological target: Thyrotropin receptor (Homo sapiens) (UniProt P16473); test: qHTS assay to identify small molecule agonists of the thyroid stimulating hormone receptor (TSHR) signaling pathway (AID 1224843; calls by dose curve; further: nearly all actives have a fitted effect of over 45% in size)
Sequence of Thyrotropin receptor (Homo sapiens) (P16473 whole entry, looked up): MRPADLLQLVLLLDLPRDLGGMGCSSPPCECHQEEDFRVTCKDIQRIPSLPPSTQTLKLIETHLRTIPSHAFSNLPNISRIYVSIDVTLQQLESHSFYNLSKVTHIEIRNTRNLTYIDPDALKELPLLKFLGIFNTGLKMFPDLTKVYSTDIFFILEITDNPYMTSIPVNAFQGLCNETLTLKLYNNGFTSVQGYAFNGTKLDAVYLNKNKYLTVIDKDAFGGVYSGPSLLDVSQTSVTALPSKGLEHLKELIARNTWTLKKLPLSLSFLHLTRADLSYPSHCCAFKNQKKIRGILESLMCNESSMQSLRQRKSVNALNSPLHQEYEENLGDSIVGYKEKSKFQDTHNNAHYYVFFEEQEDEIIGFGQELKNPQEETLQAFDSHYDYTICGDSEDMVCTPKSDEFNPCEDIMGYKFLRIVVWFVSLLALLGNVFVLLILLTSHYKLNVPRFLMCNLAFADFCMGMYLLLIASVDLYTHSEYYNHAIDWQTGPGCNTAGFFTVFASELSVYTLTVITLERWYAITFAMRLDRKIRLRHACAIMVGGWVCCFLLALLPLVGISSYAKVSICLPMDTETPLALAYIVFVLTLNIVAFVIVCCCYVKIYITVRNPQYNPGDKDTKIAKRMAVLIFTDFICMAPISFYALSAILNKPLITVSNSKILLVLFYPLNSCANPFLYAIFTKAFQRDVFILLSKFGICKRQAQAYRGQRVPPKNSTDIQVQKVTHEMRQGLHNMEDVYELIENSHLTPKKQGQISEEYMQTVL
Summary of the method: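 HEK293/TSHR, 800 cells/well; cpd 30 min RT; add cAMP-d2 + anti-cAMP-cryptate, 1 h RT; fluorescence read on plate reader. 15-pt titration, n=3.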

[13] = qHTS assay to identify small molecule agonists of the retinoic acid receptor (RAR) signaling pathway (AID 1159553)
Summary of the method: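 Seed C3RL4 reporter cells at 1,000 per well and incubate overnight at 37 C. Add compounds in DMSO, incubate 6 hr. Add luciferase reagent, wait 30 min at room temperature, read luminescence.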

[14] = qHTS assay to identify small molecule antagonists of the estrogen related receptor signaling pathway with the pleiotropic PPARgamma coactivator (PGC) from Tox21 10K library (AID 1224841; call rule not given here; further: actives are mostly falling curves and most rising ones were filed inactive; nearly all actives have a fitted effect of over 50% in size; further: potency means the concentration at half of the fitted maximal effect)
Summary of the method: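 Steps: plate 2,000 PGC/ERR cells per well; incubate 6 h at 37 C with 5% CO2; transfer compounds from DMSO stocks by pin tool; incubate 18 h at 37 C; add One-Glo; measure luminescence 30 min later.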

[15] = qHTS assay to identify small molecule agonists of the estrogen related receptor signaling pathway with the pleiotropic PPARgamma coactivator (PGC) from Tox21 10K library (AID 1224842); further: nearly all actives have a fitted effect of over 15% in size
Summary of the method: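 PGC/ERR reporter cell line, 2,000 cells per well, incubated 6 h at 37 C before 23 nL compound in DMSO was added. After 18 h at 37 C, One-Glo luminescence read following 30 min at room temperature.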

[16] = qHTS assay to identify small molecule antagonists of the estrogen related receptor (ERR) signaling pathway - cell viability counter screen (AID 1224818); further: series mostly up to about 46 µM
Summary of the method: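 ERR cells, 2,000/well; 6 h settle at 37 C/5% CO2; compound pin transfer (DMSO); 17.5 h at 37 C; CellTiter-Fluor, 30 min, fluorescence read.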

[17] = qHTS assay to identify small molecule antagonists of the estrogen related receptor signaling pathway with the pleiotropic PPARgamma coactivator (PGC) cell viability counter screen (AID 1224822;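 further: series mostly up to about 46 µM; viability read after 17.5 h compound exposure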)
Summary of the method: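 Multiplexed viability counter screen run in PGC/ERR cells treated with compounds for 17.5 h at 37 C; live-cell protease signal measured by CellTiter-Fluor fluorescence.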

| Compound | Potency [1] | Potency [2] | Potency [3] | Potency [4] | Potency [5] | Potency [6] | Potency [7] | Potency [8] | Potency [9] | Potency [10] | Potency [11] | Potency [12] | Potency [13] | Potency [14] | outcome [15] | outcome [16] | outcome [17] |
| --- | --- | --- | --- | --- | --- | --- | --- | --- | --- | --- | --- | --- | --- | --- | --- | --- | --- |
| O=C1OC(CCN2CCCCC2)OC1(c1ccccc1)c1ccccc1 (stereo not given) | inactive | inactive | inactive | 26.6 µM (active) | inactive | inactive | inactive | inactive | inactive | inactive | inactive | inactive |  |  |  |  |  |
| O=C(O)c1cccc(Cl)c1 | inactive | inactive | inactive | inactive | inactive | inactive | inactive | inactive | inactive | inactive | inactive | inactive | inactive |  |  |  |  |
| CCN(CC)CCOC(=O)C(C)(c1ccccc1)c1ccccc1 | inactive | inactive | inactive | inactive | inactive | inactive | inactive | inactive | inactive |  | inactive | inactive | inactive | inactive | inactive |  |  |
| C[N+](C)=CCl | inactive | inactive | inactive | inactive | inactive | inactive | inactive | inactive |  |  |  | inactive | inactive |  |  |  |  |
| Cc1cnc[nH]1 | inactive | inactive | inactive |  | inactive | inactive | inactive | inactive | inactive | inactive | inactive | inactive | inactive |  |  |  |  |
| OC(c1ccc(F)cc1)(c1cncnc1)c1ccccc1Cl (stereo not given) | inactive | inactive | inactive | inactive | inactive | inactive | inactive | inactive | inactive | inactive | inactive |  | inactive |  |  |  |  |
| COC(=O)c1ccccc1S(=O)(=O)NC(=O)Nc1nc(C)cc(C)n1 | inactive | inactive | inactive | inactive | inactive | inactive | inactive | inactive | inactive | inactive | inactive | inactive | inactive |  |  |  |  |
| O=C(Oc1ccc(Br)cc1)N1CCN2CCC1CC2 | inactive | inactive | inactive | inactive | inactive | inactive | inactive | inactive |  |  | inactive | inactive | inactive |  |  |  |  |
| COC(=O)COc1ccc(Cl)cc1Cl | inactive | inactive | inactive | inactive | inactive |  | inactive | inactive |  |  | inactive |  | inactive | inactive | inactive |  |  |
| Cc1nc(N)nc(N)n1 | inactive | inactive | inactive | inactive | inactive | inactive | inactive | inactive | inactive | inactive | inactive | inactive | inactive |  |  |  |  |
| COc1cccc(C(=O)NN(C(=O)c2cc(C)cc(C)c2)C(C)(C)C)c1C | inactive | inactive | inactive | inactive |  | inactive |  |  | inactive | inactive | inactive | inactive | inactive | inactive | inactive |  |  |
| CCN(CC)C(C)C(=O)c1ccccc1 (stereo not given) | inactive | inactive | inactive | inactive | inactive | inactive | inactive | inactive | inactive | inactive | inactive | inactive | inactive |  |  |  |  |
| Cc1cc(C)c(C(=O)P(=O)(C(=O)c2c(C)cc(C)cc2C)c2ccccc2)c(C)c1 | inactive | inactive | inactive |  | inactive | inactive | inactive | inactive | inactive | inactive | inactive | inactive | inactive | inactive | inactive |  |  |
| COC(=O)C1=CCCN(C)C1 | inactive | inactive | inactive |  | inactive | inactive | inactive | inactive | inactive |  | inactive | inactive |  |  |  | inactive | inactive |
| Clc1cccc(N2CCNCC2)c1 | inactive | inactive | inactive |  | inactive | inactive | inactive | inactive | inactive | inactive | inactive | inactive | inactive |  |  |  |  |
| Oc1c(Cl)cccc1Cl | inactive | inactive | inactive | inactive | inactive | inactive | inactive | inactive | inactive | inactive |  | inactive |  |  |  |  |  |
| O=C1OC(=O)C2C1C1(Cl)C(Cl)=C(Cl)C2(Cl)C1(Cl)Cl (stereo not given) | inactive | inactive | inactive |  | inactive | inactive | inactive | inactive | inactive | inactive | inactive | inactive | inactive |  |  |  |  |
| CCC(C)(C)c1cc(-n2nc3ccccc3n2)c(O)c(C(C)(C)CC)c1 | inactive | inactive | inactive |  |  | inactive |  |  | inactive | inactive |  | inactive | inactive | 49.3 µM (active) | inactive |  |  |
| N#CC(Cl)(Cl)Cl | inactive | inactive | inactive |  | inactive | inactive | inactive | inactive | inactive | inactive | inactive |  | inactive |  |  |  |  |
| CCCCc1ccc(O)cc1 | inactive | inactive | inactive | inactive | inactive | inactive | inactive | inactive | inactive | inactive |  | inactive | inactive |  |  |  |  |
| COC(C)(C)C | inactive | inactive | inactive |  | inactive | inactive | inactive | inactive |  |  | inactive | inactive | inactive |  |  |  |  |
